Source: PubChem (several laboratories)
A selection: hits, their analogues and other compounds. The true share with any hit is near 4.1%.
PolyA inhibitor = yeast polyadenylation inhibition. AID 1875. S. cerevisiae SKY197-pL101 polyadenylation reporter, beta-gal luminescence; efflux-impaired pdr1/pdr3 knockout yeast; score 100 = 6 SD above DMSO. activity score, % at 12 µM. actives 0.02% (n = 300,000);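 active = lowest replicate activity score at least 50, where 100 means six control SD above control mean; inconclusive = lowest score under 50 but half or more replicates reach 50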;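 note: yeast exposed to compound for 9 h at 30 °C; higher score means more reporter readthrough which indicates perturbed polyadenylation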
IDE inh = cellular human IDE inhibition | HEK cells, FAbetaB cleavage, fluorescence polarization | actives 0.41% (n = 320,000) | P14735 | inhibition, % at 5.59 µM;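 active = percent inhibition above the average of all tested compounds plus 3 SD, set per screening campaign, cut at about 16% in these data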;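 note: IDE supplied by intact live HEK cells; FP after avidin binding of uncleaved biotin substrate so inhibition keeps polarization high; 0% = DMSO wells and 100% = 60 µM reference IDE inhibitor Ii1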
ALR inh = human ALR oxidase inhibition via reduced H2O2; P55789; purified ALR, DTT oxidation, H2O2 HRP-luminol luminescence; inhibition, % (concentration not given with the values); actives 3.8% (n = 290,000); AID 485317;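 active = mean replicate inhibition above about 79%, with every replicate also reaching it, limit read from the data; inconclusive = only one of the two criteria met; inactive = mean below limit and not every replicate reaching it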
Target sequence (P55789 whole entry, looked up): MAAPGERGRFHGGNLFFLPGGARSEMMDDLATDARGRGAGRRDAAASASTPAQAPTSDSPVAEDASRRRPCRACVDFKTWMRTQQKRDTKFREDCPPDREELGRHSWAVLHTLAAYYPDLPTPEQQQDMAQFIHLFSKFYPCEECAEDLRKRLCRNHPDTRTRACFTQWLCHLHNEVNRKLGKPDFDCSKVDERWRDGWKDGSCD
CaV13 FRET inh = Primary screen for inhibitors of IQ motif and Ca2+-dependent inactivation inhibitor domain binding in CACNA1D, Förster resonance energy transfer in living cells, …; HEK cells, CFP/YFP FRET ICDI-IQ, plate reader, 10 min; percent FRET-ratio fall versus neutral wells; inhibition, % at 12.3 µM; actives 0.098% (n = 340,000);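 active = mean replicate inhibition of at least 30% and at least 1% of replicates passing that level; inconclusive = only one of the two criteria is met; inactive = neither criterion is met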;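 note: 0% = median of the neutral control wells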
IDE act = boosts human insulin-degrading enzyme activity in HEK cells. FAbeta-B cleavage, fluorescence polarization; 0% vehicle, 100% cell-free pure enzyme wells. AID 493087. actives 0.073% (n = 340,000). activation, % at 5.96 µM. P14735;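 active = activation above the mean of all tested compounds plus 3 SD, set per screening campaign, cut at about 17% in these data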
M18AAP inhibitor = blocks P. falciparum M18 aspartyl aminopeptidase. recombinant PfM18AAP, H-Glu-NHMec fluorogenic cleavage. inhibition, % at 7.35 µM. actives 1.2% (n = 290,000);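 active = inhibition above the campaign mean inhibition over all tested compounds plus 3 SD, cut at about 28% in these data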;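 note: 0% = plate median of test compound wells and 100% = 2 mM ZnCl2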
Active calls of the source: *; ? = inconclusive; nt = no result shown.

SMILES	PolyA inhibitor	IDE inh	ALR inh	CaV13 FRET inh	IDE act	M18AAP inhibitor
O=C(N/N=C/c1ccc(O)cc1)c1csc2c1CCCC2	10	1	99*	-5	0	-2
COc1cc(/C=N\NC(=O)c2c(C)nc3cc(C)ccn23)ccc1O	-6	-1	97*	2	2	2
Nc1cccc(-c2cn3cc(C(F)(F)F)cc(Cl)c3n2)c1	-12	-2	99*	-5	2	3
C=CCN1CCc2c(cc(O)c(O)c2Br)[C@@H](c2ccccc2)C1	-5	4	99*	-6	-4	nt
O=C(O)c1cccc(NN=C2c3ccccc3-c3ccccc32)c1	0	nt	nt	-7	2	10
COCc1cc(C)nc(OCC(=O)N/N=C/c2ccc(O)cc2)c1C#N	1	2	99*	-3	-2	0
C[C@H](O)[C@@H]1C(=O)N2CCc3c([nH]c4c(-c5ccccc5)cccc34)[C@@H]2C[C@@H]1N(C)C(=O)c1ccco1	nt	nt	nt	-4	nt	nt
Cc1ccccc1NCC(=O)N/N=C\c1ccc2c(c1)OCO2	2	10	94*	-4	3	2
CC(=O)OCC1=C(C(=O)O)N2C(=O)C(NC(=O)c3ccc(COc4c(C)cccc4Cl)o3)C2SC1 (centres undefined)	-13	3	98*	3	-1	16
CCOc1ccc(CCNC(=O)CS(=O)Cc2nc(-c3ccccc3Cl)oc2C)cc1OCC (centres undefined)	-13	2	99*	-3	-2	5
COc1ccc(/C=N/NC(=O)c2ccc(C)nc2)cc1O	7	2	97*	-21	2	5
CC(=O)C1=C(O)C(=O)N(c2nccs2)C1c1ccccc1 (centres undefined)	-2	1	16	-3	-3	5
CCCCCCCCN1C(=O)[C@@H](CC(=O)NCC2CCCCC2)C[C@@]2(C(=O)OC)C1=C[C@H](C1CCCC1)O[C@@H]2C	nt	nt	nt	-10	nt	nt
COc1cc2[nH]c(=S)nc(NCc3ccccc3)c2cc1OC	-10	-3	-7	-20	0	5
N#Cc1ccc(/C=N/NC(=O)c2cccc(S(=O)(=O)N3CCOCC3)c2)cc1	-4	-2	2	3	6	13
Cc1cccc(Cn2cnc3c(NS(C)(=O)=O)c(C)c(C)cc32)c1	5	6	nt	-5	0	0
CCOC(=O)NNc1ccccc1	4	-9	-9	1	4	0
Cc1[nH]c2ccccc2c1C(=O)C(C)OC(=O)c1ccc(Cl)nc1 (centres undefined)	-4	-3	nt	-7	-1	nt
Cc1ccc(SCC(=O)NCCc2ccc(F)cc2)cc1	-19	-2	-6	-21	4	1
Cc1cc(C(=O)N2CCCC(Nc3ccc(C)c(C)c3)C2)nc(C)n1 (centres undefined)	nt	nt	nt	-9	nt	nt
CC[C@@H](C)[C@H](CNC)NC[C@@H](Cc1cccc2ccccc12)NCCc1cccc(C(F)(F)F)c1	0	5	nt	-7	29*	-1
COC(=O)c1ccc(C)c(NC(=O)CN(c2ccccc2)S(=O)(=O)N(C)C)c1	11	3	-2	-3	5	10
Cc1cc(NC(=O)COC(=O)C2=NN(c3ccccc3)C(=O)CC2)c([N+](=O)[O-])cc1C	nt	3	20	-4	2	nt
O=C(Cc1ccc(-c2ccccc2)cc1)NCCN1CCOCC1	?	8	-7	-4	4	-6
N#CCn1c(Cc2ccccc2)nc2ccccc2c1=O	-5	nt	-4	-5	1	5
SMILES	PolyA inhibitor	IDE inh	ALR inh	CaV13 FRET inh	IDE act	M18AAP inhibitor
COc1ccc(N2CCN(C(=O)c3ccc(C)cc3Cl)CC2)cc1	27	-3	92*	nt	1	-1
O=C(CCC1N=C2c3ccccc3N=C(SCc3ccc(Cl)cc3)N2C1=O)NCc1ccco1 (centres undefined)	-1	-1	98*	nt	2	5
O=C(CSc1nnc(CN2CCOCC2)n1-c1ccc(Cl)cc1)Nc1ccc2c(c1)OCO2	-4	0	-9	-8	-2	4
Cc1cccc(-c2nnc(NC(=O)c3cccs3)s2)c1	8	-1	-11	-6	0	-5
O=C(Nc1ccccc1N1CCCC1)c1ccc(N2CCCC2=O)cc1	4	8	99*	-14	-2	nt
Cc1ccc(NC(=S)NCCc2ccccc2)nc1	-39	2	10	-18	8	29*
Oc1ccc(-c2cn3ccccc3n2)cc1	-10	5	99*	-2	1	6
O=C1[C@@H]2Cc3c([nH]c4ccccc34)[C@@H](c3ccccc3)N2C(=O)[C@@H]2Cc3c([nH]c4ccccc34)[C@@H](c3ccccc3)N12	nt	nt	nt	nt	nt	2
COc1cccc(NC(=O)CSc2ncnc3c2cnn3Cc2ccccc2)c1	13	-3	90*	-7	0	5
CCOC(=O)c1c(C)n(O)c2ccc(Cl)cc2c1=O	-4	1	4	-4	2	5
CN(C)C(=O)/C(C#N)=C\c1cc(Br)c(Sc2ccc(Cl)cc2)o1	nt	0	93*	nt	-1	3
O=C(NNc1c2ccccc2nc2ccccc12)c1ccc(O)cc1O	4	-2	98*	-5	-4	12
COc1ccc(NC(=O)CC2Nc3cccc4cccc(c34)NC2=O)cc1 (centres undefined)	2	9	100*	-4	-5	18
CCC1NC(=O)c2cc3ccccc3cc2-n2c1nc1ccc(OC)cc1c2=O (centres undefined)	nt	nt	nt	-5	nt	nt
O=C(O)C1Sc2[nH]c(=O)sc2C2c3cc(Br)ccc3OC(=O)C12 (centres undefined)	9	4	nt	-2	-4	13
O=c1c2ccccc2[nH]c(=S)n1CCCN1CCOCC1	-14	4	87*	-2	0	17
CC(=O)Nc1ccc(S(=O)(=O)Nc2nc3ccccc3nc2Nc2ccc3ccccc3c2)cc1	-20	-2	?	-9	-2	-1
CCC(C)N(C(=O)CSc1ccc(NC(C)=O)cc1)C1CCS(=O)(=O)C1 (centres undefined)	1	-5	88*	-2	4	6
COc1cc(F)ccc1Oc1cccc2c1S(=O)(=O)N([C@H](C)c1ccccc1)C[C@@H](COCc1ccccc1)O2	nt	nt	nt	-5	nt	nt
CC1CC(CC(=O)NNc2nc(-c3ccccc3)cs2)C(=O)O1 (centres undefined)	-2	7	nt	-5	-3	23
CN(C)c1ccc(CN(C(=O)/C=C/c2ccco2)C2CCS(=O)(=O)C2)cc1 (centres undefined)	8	3	86*	-19	nt	-8
O=C1CSC(=NC2CCCCC2)N1	-1	5	98*	nt	2	7
